Assay results: the supplement of paper PMC6555819

Legend:
Assay in all cases: PBM binding z-score (relative to random genomic background probes); higher = stronger binding; sequences stand for … in GC…GCGATTGACAGCGTAGAATGAAGG
[1] = system: RARb homodimer (NR concentration 270 nM)
Procedure, shortened: (§1)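 For binding z-scores, the reference was random background probes on custom Agilent 4×180K protein-binding microarrays. These arrays were incubated 1 h with ligand-free nuclear receptor dimers in PBS pH 7.4, 2% milk, 0.02% Triton X-100, 1 mM DTT, 0.2 mg/mL BSA and 0.4 mg/ml salmon testes DNA. Fluorescence was scanned after antibody detection of each partner (one per run) and regression-normalized.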

[2] = system: RARg:RXRa (NR concentration 270 nM, RXRa partner concentration 90 nM)
Procedure, shortened: as §1

[3] = system: RARg homodimer (NR concentration 270 nM)
Procedure, shortened: as §1

[4] = system: RXRa DBDmut IVT, anti-RXR (DBD mutation: RXRa K156A/R161A, NR concentration 90 nM)
Procedure, shortened: as §1

[5] = system: RXRa homodimer (NR concentration 180 nM)
Procedure, shortened: as §1

[6] = system: THRa:RXRa (NR concentration 90 nM, RXRa partner concentration 90 nM)
Procedure, shortened: as §1

[7] = system: THRa homodimer (NR concentration 90 nM)
Procedure, shortened: as §1

[8] = system: VDR homodimer (NR concentration 270 nM)
Procedure, shortened: as §1

Row | Sequence | PBM binding z-score [1] | PBM binding z-score [2] | PBM binding z-score [3] | PBM binding z-score [4] | PBM binding z-score [5] | PBM binding z-score [6] | PBM binding z-score [7] | PBM binding z-score [8]
1 | TCTCGAAGGACACGAAGGTCAGAGCTTTCCAGAG | 3.75 | 2.99 | 3.73 | 0.817 | 1.94 | 2.03 | 0.331 | 0.435
2 | CGTCCAAGGTCATAGGAGGTCTGTGAAGACAGAT | 3.75 | 5.85 | 5.79 | 3.7 | 6.11 | 4.63 | 2.24 | 2.81
3 | CCTACTGGGCCAAAAAGGTCAGTGATGCCGATAA | 4.09 | 3.5 | 3.5 | -0.472 | 2.87 | 2.11 | 0.0212 | 0.295
4 | TCAGACAGGTGAAGGTAATTCAGGTACGCAGTCG | 0.916 | 0.717 | 0.626 | 1.5 | 1.08 | 1.81 | 0.574 | 0.38
5 | ATCGAAAGTTCGACGAGGTGAGTATACACCGTTT | 1.42 | 1.75 | 1.85 | 1.63 | 1.28 | 2.5 | 0.567 | 1.59
6 | TCGAGTAGGTTACCAACGGGGCATTCAGCTTTCT | 0.583 | 1.52 | 0.504 | 0.191 | 0.733 | 0.042 | -0.794 | -0.578
7 | ACAGATAGGTGATGAAGGTAACTCAGGCTATCAT | 0.0763 | 0.532 | 0.586 | -0.397 | 0.485 | 0.83 | -0.19 | -0.247
8 | TCATATAGGTAAATGCTGGGTGAAAGTCCGATCT | 0.617 | 0.24 | 0.16 | 1.48 | 0.693 | 0.785 | 0.692 | 0.384
9 | GCAGACAGGTGAAACGCAGGTAACCCAGGGTGGC | 0.0682 | 1.01 | 0.468 | -1.51 | 0.96 | 1.52 | -0.636 | -1.22
10 | GCAGACAGGTGAAACGCAGGTAACTAAGGGTGGC | 0.042 | 0.719 | 0.208 | -0.64 | 0.593 | 1.15 | -0.719 | -0.867
11 | TCTTGTAGATCAACAGGAGGTTACGAAAGATCGA | 0.979 | 1.06 | 0.394 | 0.347 | 1.19 | 1.5 | -0.205 | 0.0245
12 | ACTATTAGTTGTCTTAGGGCAACCGATACGACGC | 0.406 | 0.149 | 0.589 | 0.518 | 0.061 | 1.03 | 0.603 | 0.0368
13 | TCATATAGGTAATACAGGTGAATGTCGGCATCTA | 0.689 | 0.761 | 0.652 | 1.69 | 1.24 | 0.991 | 0.573 | -0.00173
14 | ATATGTAGGTTACATCCGGGGCATTCAGGCTATG | 1.23 | 1.76 | 1.3 | 0.51 | 1.12 | 1.83 | 0.704 | 0.977
15 | GCGACTGGGGCATCAGCAGGTTACCCTAACTTAA | 0.901 | 0.748 | 0.106 | -0.65 | 0.381 | 1.29 | 0.628 | -0.558
16 | GCTATTAGATGAAAGGGCAACCGAATGATTCTCG | 1.76 | 0.991 | 1.24 | 0.654 | 1.17 | 0.435 | -0.425 | -0.071
17 | ACTAGCAGGCCAAGTTTGGGTCTCTCAAACAAAG | 0.00651 | -0.231 | -0.0296 | -0.0597 | -0.754 | -0.042 | -0.533 | -0.181
18 | TCTGCTAAGTCAACGATGGTCAGCTAATCTGCTA | -0.66 | -0.413 | -0.169 | -0.0661 | -0.206 | -0.52 | -1.37 | -1.4
19 | ACTATTAGTTGAGACCAGGGCAACCGATAGGTTG | 0.667 | 0.276 | 0.568 | -0.232 | 0.3 | 1.79 | 0.11 | 0.0358

Row | Sequence | PBM binding z-score [1] | PBM binding z-score [2] | PBM binding z-score [3] | PBM binding z-score [4] | PBM binding z-score [5] | PBM binding z-score [6] | PBM binding z-score [7] | PBM binding z-score [8]
20 | ACTTACGGGTCAACGAGGTTATAGCACGCGTATA | 3.53 | 5.57 | 5.3 | 2.71 | 6.39 | 4.01 | 1.25 | 3.96
21 | ACATGTAGGTTAAGGGTCATTCAGGTTGGTTCGC | 3.49 | 4.68 | 3.24 | 2.73 | 5.95 | 3.42 | 2.01 | 4.91
22 | CCTACTGGGCCACGAAAGGTCGTTGATTCAGTGA | 2.27 | 1.65 | 1.29 | -0.0734 | 2.09 | 2.26 | -0.153 | 0.759
23 | CCTAGTTGGTCAAGGTCACAGACGCTATAGGTAC | 4.33 | 4.74 | 5.11 | 2.16 | 4.88 | 4.13 | 4.27 | 3.55
24 | TCATATAGGTATAAGGTGAAAGTCGGTGTGGTAA | 1.17 | 0.768 | 0.521 | 1.77 | 1.35 | 2.68 | 2.4 | 0.494
25 | CCTACTGGGCCATCAGGTCAGTGATATCAACGTT | 2.46 | 1.18 | 1.57 | -0.413 | 0.552 | 2.19 | 1.78 | 0.319
26 | TAGCCTAGGTCATGGGCCATTATACCACGCGAAC | 3.25 | 4.27 | 4.52 | 0.45 | 3.75 | 3.17 | 1.37 | 0.862
27 | AGAATGAGGTTACCAAAGATCATGGAAACGCTTG | 0.797 | 2.26 | 1.87 | 1.21 | 2.81 | 3.03 | 0.729 | 0.455
28 | ACTATTAGTGGACTTAGGGCAACCGATACGACGC | 0.427 | 0.269 | 0.779 | 0.397 | 0.286 | 1.17 | 0.136 | 0.0269
29 | CCAGTCAGGTGAGAAGGTAACTCAGCCTCGATTA | 0.469 | 0.276 | 0.321 | -0.0426 | 0.153 | 1.11 | 0.512 | -0.271
30 | ATATGTAGGGTAAGGGTCATTCAGGTTGGTTCGC | 4.19 | 4.59 | 3.27 | 2.16 | 5.38 | 3.68 | 2.68 | 5.02
31 | ATCTCCAGGTAAGACTCAGTTCAGTGAAGAACGC | 0.752 | 0.584 | 0.474 | 0.412 | 0.366 | 1.1 | 1.32 | 1.27
32 | CCTACTGGGCCAAAGGTCATCGATTCCAATGCTC | 4.9 | 6.09 | 5.38 | 0.987 | 7.08 | 3.65 | 0.966 | 2.04
33 | TTACGAAGGTGAGCTGAGGTCGTTGATCCAACTC | 1.6 | 1.37 | 1.23 | 0.439 | 1.27 | 4.56 | 1.78 | 2.57
34 | ACTTACTGGTCAACGAGGTTATAGCACGCGTATA | 1.88 | 1.72 | 1.94 | 1.16 | 1.85 | 2.26 | 1.22 | 1.71
35 | CCGACTGGGTCAAGGTTACCATAACGCACAGCCA | 3.15 | 3.98 | 4.05 | 0.852 | 3.59 | 2.83 | 1.51 | 1.02
36 | CCGCCTGGGGCAGAAAGGTTACCATACCATCCGG | 2.37 | 1.47 | 1.32 | -0.959 | 1.55 | 1.03 | -0.231 | 0.052
37 | TCTATGAGTTGAAGGGCAACCGACGAGTCCGTTT | 1.12 | 0.637 | 0.461 | 1.55 | 0.971 | 0.511 | -0.405 | 1.57
